Measured values as given in the supplement of paper PMC11732987, “Enantioselective OTUD7B fragment discovery through chemoproteomics screening and high-throughput optimisation” (Communications Chemistry, 2025).

Columns and labels:
Assay in all cases: log2 ratio of Biotin-Ahx-Ub-VS probe labelling (fragment/DMSO); higher = less target engagement (more negative = stronger competition), active = hit call of the paper (q ≤ 0.05, log2 ratio ≤ -1)
Conditions in all cases: compound concentration: 200 uM; treatment time: 3 h
USP9X = USP9X (UniProt Q93008)
How it was run: (§1)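 HEK293T lysate, 495 µg per sample in Tris/CHAPS/IGEPAL buffer with protease inhibitors, was treated in triplicate with fragment at 200 µM or vehicle for 3 h and then with Biotin-Ahx-Ub-VS at 0.5 µM final for 1 h. Labelled DUBs were NeutrAvidin-enriched, digested with LysC and trypsin, and run by diaPASEF LC-MS/MS. Spectronaut label-free quantities were global-median-normalised, and values are average log2 fragment/vehicle ratios by unpaired t-test on proteins with ≥2 unique peptides.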

UniProt O00487 = molecular target: UniProt O00487
How it was run: as §1

UniProt O00507 = molecular target: UniProt O00507
How it was run: as §1

UniProt P51784 = molecular target: UniProt P51784
How it was run: as §1

UniProt Q5T2D3 = molecular target: T1, UniProt Q5T2D3
T1 sequence (whole entry): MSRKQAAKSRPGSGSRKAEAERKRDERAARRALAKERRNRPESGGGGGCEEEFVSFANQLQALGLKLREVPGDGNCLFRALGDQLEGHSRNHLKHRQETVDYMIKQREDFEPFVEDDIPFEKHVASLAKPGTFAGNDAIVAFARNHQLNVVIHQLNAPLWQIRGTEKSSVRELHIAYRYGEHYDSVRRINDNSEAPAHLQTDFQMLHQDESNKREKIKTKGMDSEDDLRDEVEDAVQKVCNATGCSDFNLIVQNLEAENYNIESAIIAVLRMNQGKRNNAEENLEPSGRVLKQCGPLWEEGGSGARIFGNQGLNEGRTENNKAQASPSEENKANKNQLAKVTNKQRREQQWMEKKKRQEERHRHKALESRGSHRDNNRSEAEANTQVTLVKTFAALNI
How it was run: as §1

UniProt Q8TE49 = molecular target: T2, UniProt Q8TE49
T2 sequence (whole entry): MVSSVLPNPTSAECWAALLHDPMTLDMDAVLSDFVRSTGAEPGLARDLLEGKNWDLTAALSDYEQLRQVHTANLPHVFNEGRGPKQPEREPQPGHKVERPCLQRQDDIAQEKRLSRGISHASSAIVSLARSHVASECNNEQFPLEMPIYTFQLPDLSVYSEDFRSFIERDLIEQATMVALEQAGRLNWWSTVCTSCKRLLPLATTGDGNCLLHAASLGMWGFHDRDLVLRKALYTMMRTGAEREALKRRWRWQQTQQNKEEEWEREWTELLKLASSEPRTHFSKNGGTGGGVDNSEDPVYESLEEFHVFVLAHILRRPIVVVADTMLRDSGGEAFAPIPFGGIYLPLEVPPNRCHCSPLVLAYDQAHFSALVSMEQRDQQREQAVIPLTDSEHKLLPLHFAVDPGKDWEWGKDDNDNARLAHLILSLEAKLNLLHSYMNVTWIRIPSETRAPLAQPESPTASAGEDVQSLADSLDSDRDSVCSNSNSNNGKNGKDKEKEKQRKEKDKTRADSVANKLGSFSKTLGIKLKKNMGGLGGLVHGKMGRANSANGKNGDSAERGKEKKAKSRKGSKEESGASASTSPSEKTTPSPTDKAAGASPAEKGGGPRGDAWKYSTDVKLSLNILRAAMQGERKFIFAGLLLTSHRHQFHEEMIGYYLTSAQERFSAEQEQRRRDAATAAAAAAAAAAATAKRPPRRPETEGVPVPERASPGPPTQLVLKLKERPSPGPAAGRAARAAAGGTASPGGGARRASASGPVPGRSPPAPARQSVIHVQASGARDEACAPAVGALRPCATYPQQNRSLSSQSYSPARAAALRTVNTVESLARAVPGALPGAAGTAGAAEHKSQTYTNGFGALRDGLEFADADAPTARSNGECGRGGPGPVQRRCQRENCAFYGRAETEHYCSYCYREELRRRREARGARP
How it was run: as §1

UniProt Q9P2H5 = molecular target: T3, UniProt Q9P2H5
T3 sequence (whole entry): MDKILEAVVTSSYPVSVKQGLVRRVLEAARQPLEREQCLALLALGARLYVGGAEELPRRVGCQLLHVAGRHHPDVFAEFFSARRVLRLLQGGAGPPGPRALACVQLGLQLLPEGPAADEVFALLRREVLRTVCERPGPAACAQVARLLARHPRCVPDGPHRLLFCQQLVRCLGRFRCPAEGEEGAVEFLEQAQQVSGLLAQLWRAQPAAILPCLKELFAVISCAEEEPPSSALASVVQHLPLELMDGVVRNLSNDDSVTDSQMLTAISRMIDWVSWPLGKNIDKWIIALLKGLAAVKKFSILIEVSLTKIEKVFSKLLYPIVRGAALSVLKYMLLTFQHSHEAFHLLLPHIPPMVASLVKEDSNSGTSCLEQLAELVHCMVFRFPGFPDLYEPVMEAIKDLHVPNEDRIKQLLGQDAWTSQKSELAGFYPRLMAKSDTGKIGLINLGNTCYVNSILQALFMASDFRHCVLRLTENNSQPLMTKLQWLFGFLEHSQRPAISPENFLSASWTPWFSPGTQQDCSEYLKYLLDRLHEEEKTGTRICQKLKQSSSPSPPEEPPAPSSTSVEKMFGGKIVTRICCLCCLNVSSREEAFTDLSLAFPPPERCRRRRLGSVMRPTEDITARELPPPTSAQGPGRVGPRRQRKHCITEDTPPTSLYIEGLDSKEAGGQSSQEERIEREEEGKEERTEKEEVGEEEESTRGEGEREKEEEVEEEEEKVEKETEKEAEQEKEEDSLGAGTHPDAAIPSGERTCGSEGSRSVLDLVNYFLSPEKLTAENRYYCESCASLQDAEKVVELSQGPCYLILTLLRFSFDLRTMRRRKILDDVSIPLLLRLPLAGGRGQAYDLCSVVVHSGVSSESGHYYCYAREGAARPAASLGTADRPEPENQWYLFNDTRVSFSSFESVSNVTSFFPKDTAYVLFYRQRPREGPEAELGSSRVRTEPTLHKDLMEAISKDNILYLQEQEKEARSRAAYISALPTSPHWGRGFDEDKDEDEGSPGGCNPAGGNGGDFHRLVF
How it was run: as §1

UniProt Q9UGI0 = molecular target: T4, UniProt Q9UGI0
T4 sequence (whole entry): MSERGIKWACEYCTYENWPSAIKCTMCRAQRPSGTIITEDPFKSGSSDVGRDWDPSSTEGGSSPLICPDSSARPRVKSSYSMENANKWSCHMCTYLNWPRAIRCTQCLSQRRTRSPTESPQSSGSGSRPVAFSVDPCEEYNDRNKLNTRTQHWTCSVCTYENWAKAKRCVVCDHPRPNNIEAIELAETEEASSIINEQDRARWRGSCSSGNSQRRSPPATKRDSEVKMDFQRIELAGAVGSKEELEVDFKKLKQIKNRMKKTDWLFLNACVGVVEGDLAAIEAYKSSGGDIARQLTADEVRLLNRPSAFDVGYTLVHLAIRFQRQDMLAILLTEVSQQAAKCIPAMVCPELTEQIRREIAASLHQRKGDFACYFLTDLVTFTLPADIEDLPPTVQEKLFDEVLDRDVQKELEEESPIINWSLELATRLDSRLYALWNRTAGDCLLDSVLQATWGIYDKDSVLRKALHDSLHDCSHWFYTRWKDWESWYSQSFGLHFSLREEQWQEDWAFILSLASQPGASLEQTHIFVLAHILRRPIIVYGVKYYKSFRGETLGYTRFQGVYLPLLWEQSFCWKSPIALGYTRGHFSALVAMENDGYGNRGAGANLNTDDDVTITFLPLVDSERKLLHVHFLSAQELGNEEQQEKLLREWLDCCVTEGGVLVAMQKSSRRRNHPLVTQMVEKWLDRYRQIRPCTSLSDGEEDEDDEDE
How it was run: as §1

YOD1 = molecular target: T5, YOD1 (UniProt Q5VVQ6)
T5 sequence (whole entry): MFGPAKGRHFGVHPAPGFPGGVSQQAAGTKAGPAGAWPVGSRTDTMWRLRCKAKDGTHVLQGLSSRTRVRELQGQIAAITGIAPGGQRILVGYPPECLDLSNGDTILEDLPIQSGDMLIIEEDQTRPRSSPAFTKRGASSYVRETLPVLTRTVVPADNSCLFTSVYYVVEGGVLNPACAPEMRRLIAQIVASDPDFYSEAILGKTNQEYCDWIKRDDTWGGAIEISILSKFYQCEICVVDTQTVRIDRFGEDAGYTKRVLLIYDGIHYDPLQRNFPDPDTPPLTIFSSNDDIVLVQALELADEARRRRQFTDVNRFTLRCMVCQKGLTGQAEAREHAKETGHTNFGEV
How it was run: as §1

Measured: log2 ratio of Biotin-Ahx-Ub-VS probe labelling

Sequence of USP9X (Q93008 whole entry, the tested form may be a part): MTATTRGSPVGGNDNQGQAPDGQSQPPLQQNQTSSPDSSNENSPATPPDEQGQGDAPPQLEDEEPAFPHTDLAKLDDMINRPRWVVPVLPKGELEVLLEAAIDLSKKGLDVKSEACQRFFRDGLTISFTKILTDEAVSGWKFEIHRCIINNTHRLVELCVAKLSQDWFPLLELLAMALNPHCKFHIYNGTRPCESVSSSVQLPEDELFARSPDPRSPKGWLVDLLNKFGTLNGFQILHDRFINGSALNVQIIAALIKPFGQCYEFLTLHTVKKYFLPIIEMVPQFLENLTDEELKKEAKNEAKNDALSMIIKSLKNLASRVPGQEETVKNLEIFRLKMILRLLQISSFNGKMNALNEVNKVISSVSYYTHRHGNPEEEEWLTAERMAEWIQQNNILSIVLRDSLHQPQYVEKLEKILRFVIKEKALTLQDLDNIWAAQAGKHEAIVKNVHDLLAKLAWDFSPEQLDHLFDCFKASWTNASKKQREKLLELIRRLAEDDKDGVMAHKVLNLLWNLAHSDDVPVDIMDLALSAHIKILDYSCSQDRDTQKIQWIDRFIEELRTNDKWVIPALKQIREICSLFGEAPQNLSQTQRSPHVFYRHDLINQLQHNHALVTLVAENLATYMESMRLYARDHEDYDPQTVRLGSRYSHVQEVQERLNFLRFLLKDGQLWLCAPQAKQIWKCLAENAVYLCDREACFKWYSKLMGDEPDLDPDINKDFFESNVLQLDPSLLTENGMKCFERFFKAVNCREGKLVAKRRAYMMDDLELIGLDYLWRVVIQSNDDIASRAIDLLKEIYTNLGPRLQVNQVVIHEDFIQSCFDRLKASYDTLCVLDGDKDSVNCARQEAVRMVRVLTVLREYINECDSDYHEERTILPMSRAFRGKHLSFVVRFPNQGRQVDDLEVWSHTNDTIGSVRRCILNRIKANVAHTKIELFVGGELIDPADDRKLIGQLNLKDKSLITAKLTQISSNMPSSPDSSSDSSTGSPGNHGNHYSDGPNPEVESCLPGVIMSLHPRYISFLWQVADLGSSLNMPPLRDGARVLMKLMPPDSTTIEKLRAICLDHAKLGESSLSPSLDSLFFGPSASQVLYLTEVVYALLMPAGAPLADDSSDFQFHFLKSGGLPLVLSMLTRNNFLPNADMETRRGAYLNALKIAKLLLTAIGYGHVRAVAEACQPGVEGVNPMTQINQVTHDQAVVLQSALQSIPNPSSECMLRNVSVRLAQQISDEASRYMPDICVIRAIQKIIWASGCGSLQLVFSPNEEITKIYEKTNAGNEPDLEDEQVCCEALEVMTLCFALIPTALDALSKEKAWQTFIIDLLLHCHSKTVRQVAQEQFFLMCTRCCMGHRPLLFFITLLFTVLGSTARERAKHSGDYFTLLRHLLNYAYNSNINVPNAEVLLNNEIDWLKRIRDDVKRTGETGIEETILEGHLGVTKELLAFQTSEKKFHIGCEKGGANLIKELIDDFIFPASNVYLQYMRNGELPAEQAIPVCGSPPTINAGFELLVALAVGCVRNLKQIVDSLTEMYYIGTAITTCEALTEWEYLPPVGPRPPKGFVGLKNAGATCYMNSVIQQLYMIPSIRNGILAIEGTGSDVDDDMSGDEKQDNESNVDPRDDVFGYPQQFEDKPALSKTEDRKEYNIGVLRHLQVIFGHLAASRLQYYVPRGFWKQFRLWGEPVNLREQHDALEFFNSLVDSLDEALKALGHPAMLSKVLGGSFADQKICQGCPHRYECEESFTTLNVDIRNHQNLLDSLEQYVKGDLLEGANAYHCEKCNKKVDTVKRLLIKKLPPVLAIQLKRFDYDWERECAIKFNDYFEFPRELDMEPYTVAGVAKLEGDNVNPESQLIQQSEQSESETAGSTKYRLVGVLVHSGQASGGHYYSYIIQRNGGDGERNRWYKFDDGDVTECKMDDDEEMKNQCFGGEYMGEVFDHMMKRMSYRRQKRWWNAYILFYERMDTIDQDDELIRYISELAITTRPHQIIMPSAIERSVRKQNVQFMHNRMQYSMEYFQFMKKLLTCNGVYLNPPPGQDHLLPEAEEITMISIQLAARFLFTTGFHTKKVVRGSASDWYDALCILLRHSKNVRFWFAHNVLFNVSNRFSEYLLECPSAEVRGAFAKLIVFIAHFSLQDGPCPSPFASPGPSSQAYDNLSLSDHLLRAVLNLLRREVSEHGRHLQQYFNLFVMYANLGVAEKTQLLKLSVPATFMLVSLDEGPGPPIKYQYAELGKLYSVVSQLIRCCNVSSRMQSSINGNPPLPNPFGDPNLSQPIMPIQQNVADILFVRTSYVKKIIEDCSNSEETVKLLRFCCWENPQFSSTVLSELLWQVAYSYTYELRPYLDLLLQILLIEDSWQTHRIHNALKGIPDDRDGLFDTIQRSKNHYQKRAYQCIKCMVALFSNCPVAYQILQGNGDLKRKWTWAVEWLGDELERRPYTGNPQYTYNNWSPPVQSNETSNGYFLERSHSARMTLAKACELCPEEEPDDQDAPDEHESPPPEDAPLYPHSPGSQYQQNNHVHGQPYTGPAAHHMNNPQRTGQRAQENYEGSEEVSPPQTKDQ
Sequence of UniProt O00487 (O00487 whole entry): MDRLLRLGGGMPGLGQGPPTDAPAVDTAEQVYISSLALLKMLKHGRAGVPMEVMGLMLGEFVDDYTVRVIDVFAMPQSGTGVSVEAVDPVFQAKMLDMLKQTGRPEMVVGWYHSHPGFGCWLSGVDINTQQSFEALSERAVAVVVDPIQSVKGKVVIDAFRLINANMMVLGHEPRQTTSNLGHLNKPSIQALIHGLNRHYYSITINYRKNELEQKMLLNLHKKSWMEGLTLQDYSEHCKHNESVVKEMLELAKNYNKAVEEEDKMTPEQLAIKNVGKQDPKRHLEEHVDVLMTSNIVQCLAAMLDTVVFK
Sequence of UniProt P51784 (P51784 whole entry): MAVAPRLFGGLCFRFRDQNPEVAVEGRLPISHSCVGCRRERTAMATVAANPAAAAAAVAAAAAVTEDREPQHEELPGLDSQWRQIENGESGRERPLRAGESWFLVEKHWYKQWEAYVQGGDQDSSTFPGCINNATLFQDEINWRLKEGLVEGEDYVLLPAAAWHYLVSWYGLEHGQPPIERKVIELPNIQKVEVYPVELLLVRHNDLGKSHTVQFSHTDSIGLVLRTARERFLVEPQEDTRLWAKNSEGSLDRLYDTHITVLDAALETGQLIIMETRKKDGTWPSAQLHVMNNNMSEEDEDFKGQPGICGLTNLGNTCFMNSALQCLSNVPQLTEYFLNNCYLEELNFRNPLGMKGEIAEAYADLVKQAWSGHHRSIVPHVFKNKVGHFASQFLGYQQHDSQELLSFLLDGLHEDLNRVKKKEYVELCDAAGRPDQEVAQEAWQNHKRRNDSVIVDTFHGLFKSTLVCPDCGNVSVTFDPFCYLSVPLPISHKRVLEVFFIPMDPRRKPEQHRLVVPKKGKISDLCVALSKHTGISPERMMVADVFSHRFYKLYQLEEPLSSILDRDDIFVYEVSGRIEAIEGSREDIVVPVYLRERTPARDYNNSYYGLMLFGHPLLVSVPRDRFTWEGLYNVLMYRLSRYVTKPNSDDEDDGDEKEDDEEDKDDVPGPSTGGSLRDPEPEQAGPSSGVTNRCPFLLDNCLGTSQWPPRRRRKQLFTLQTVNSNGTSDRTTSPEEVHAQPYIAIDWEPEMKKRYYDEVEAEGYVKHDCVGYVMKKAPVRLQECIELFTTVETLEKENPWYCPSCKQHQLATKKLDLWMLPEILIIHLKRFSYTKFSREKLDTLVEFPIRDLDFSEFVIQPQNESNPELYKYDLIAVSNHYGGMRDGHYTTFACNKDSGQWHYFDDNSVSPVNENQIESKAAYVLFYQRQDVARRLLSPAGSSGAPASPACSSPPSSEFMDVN

CC(NC(=O)CCl)c1cccc(Cl)c1 (centres undefined)
inactive: USP9X -0.388 | UniProt O00487 -0.18 | UniProt O00507 -0.176 | UniProt P51784 -0.0638 | UniProt Q5T2D3 -0.271 | UniProt Q8TE49 -0.632 | UniProt Q9P2H5 -0.25 | YOD1 -0.167
active: UniProt Q9UGI0 -1.18
